A short description of test [1]: Tanguay_ZF_120hpf_DP24: Oregon State University Tanguay Lab 24 Hour Post-fertilization zebrafish Assay for Delayed Development (AID 2284390). In short, it runs like this:
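Scored at 24 hpf as a binary present/absent call of delayed development by brightfield, with dead embryos not assessed. Embryos (5D wild type, chorion removed with pronase at 4 hpf) dosed statically from 6 hpf at 28 C in 0.64% DMSO.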

The nature of test [2]: Tanguay_ZF_120hpf_AXIS: Oregon State University Tanguay Lab 120 Hour Post-fertilization zebrafish Assay for Axial Malformation (AID 2284398). In short, it runs like this:
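Scoring was binary (present or absent) for body-axis defects, judged by brightfield imaging at 120 hpf in surviving larvae. Exposure was static at 28C from 6 hpf in chorion-free 5D wild-type embryos, with 0.64% DMSO vehicle.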

Test [3] can be described thus: Tanguay_ZF_120hpf_BRN: Oregon State University Tanguay Lab 120 Hour Post-fertilization zebrafish Assay for Brain Region Malformation (AID 2284402). A digest of the protocol:
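Binary brightfield scoring of brain malformation at 120 hpf in 5D wild-type larvae, chorion removed with pronase at 4 hpf. Static exposure began at 6 hpf, 28C, sealed plates, DMSO 0.64% (vol/vol) as vehicle baseline.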

A short description of test [4]: Tanguay_ZF_120hpf_TCHR: Oregon State University Tanguay Lab 120 Hour Post-fertilization zebrafish Assay for Touch Responsive (AID 2284403). A digest of the protocol: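 Binary touch-response calls are made at 120 hpf in 5D wild-type zebrafish larvae. These larvae were dechorionated with pronase and exposed singly from 6 hpf in sealed, dark plates at 28 °C with 0.64% DMSO final; dead embryos are excluded.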

A short description of test [5]: Tanguay_ZF_120hpf_ANY: Oregon State University Tanguay Lab 120 Hour Post-fertilization zebrafish Assay for Any Mortality and Malformation (AID 2284404). In short, it runs like this: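 Dechorionated Tropical 5D wild-type embryos, one per well from 6 hpf, static exposure in sealed, dark plates at 28C until 120 hpf, 0.64% DMSO final. Brightfield scoring of mortality and malformations as binary presence/absence, pooling 13 morphology endpoints.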

Test [6] can be described thus: CCTE_Padilla_ZF_Score.Edema: CCTE's 144 Hour Post-fertilization zebrafish Assay Score for Edema Malformation, Padilla Lab (AID 2284406). A digest of the protocol: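 Edema scored at 6 dpf by two blinded observers under a stereo microscope, in single outbred wild-type larvae exposed from 6-8 hpf in sealed wells (Hanks', 26C, 14:10 h light) and chemical-free after a 5 dpf rinse.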

Test [7] is described as follows: CCTE_Padilla_ZF_Score.Spine: CCTE's 144 Hour Post-fertilization zebrafish Assay Score for Spine Malformation, Padilla Lab (AID 2284407). In short, it runs like this: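 Spine malformation scored at 6 dpf by two independent blinded observers under stereomicroscope, after static sealed exposure from 6–8 hpf at 26C in Hanks' solution with rinse on 5 dpf. Positive-direction fit against DMSO control.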

The nature of test [8]: CCTE_Padilla_ZF_Score.Swim_bladder: CCTE's 144 Hour Post-fertilization zebrafish Assay Score for Swim Bladder Malformation, Padilla Lab (AID 2284408). A digest of the protocol: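 Swim bladder inflation scored at 6 dpf by two blinded observers under a stereo microscope. Exposure ran from 6–8 hpf in sealed wells of 10% Hanks' at 26C, with rinsing at 5 dpf; DMSO served as baseline.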

Test [9] is described as follows: CCTE_Padilla_ZF_Score.Position: CCTE's 144 Hour Post-fertilization zebrafish Assay Score for Position, Padilla Lab (AID 2284409). In short, it runs like this: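 Wild-type zebrafish embryos (with chorions) exposed singly from 6–8 hpf in sealed wells of Hanks' solution at 26C, rinsed at 5 dpf. At 6 dpf, blinded assessors scored abnormal water-column position by brightfield stereomicroscopy, relative to DMSO.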

Test [10] in a line: CCTE_Padilla_ZF_Score.Living: CCTE's 144 Hour Post-fertilization zebrafish Assay Score for Viability, Padilla Lab (AID 2284410).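 Also: larval death at 6 dpf judged by absent heartbeat or coagulation.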 In short, it runs like this:
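Mortality at 6 dpf, judged as absent heartbeat or coagulation by two blinded observers, after sealed static exposure beginning at 6–8 hpf at 26C. Larvae were rinsed free of chemical at 5 dpf, and activity was fitted relative to DMSO.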

Test [11] in a line: CCTE_Padilla_ZF_Score.General: CCTE's 144 Hour Post-fertilization zebrafish Assay Score for General Malformation, Padilla Lab (AID 2284411). A digest of the protocol: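 Malformation, death and hatching were scored at 6 dpf by two blinded observers under a stereo microscope. Embryos were dosed singly from 6-8 hpf in sealed plates of 10% Hanks' at 26C and rinsed on 5 dpf; DMSO baseline.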

A short description of test [12]: CCTE_Padilla_ZF_Score.Tail: CCTE's 144 Hour Post-fertilization zebrafish Assay Score for Tail Malformation, Padilla Lab (AID 2284414). A digest of the protocol:
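Tail malformations were scored at 6 dpf by two blinded assessors under a stereo microscope. Chorionated embryos had been exposed from 6-8 hpf in sealed wells of 10% Hanks' at 26 C, then rinsed free of chemical at 5 dpf.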

Test [13] is described as follows: CCTE_Padilla_ZF_Score.Blood_pooling: CCTE's 144 Hour Post-fertilization zebrafish Assay Score for Blood Pooling, Padilla Lab (AID 2284415). A digest of the protocol: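 Blood pooling was scored at 6 dpf under a stereo microscope by two blinded assessors, fitted upward against DMSO. Single embryos were dosed at 6–8 hpf in 10% Hanks', kept sealed at 26C (14:10 h cycle) and rinsed at 5 dpf.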

What is called AC50 is the concentration giving half of the maximal activity seen.

Activity calls are given as the source filed them. The calls were made as follows: active = hit-call score of the fitted dose curve at least 0.9, where 1 is the maximum; inactive = score below 0.9.

Consider `OCC(O)CC(F)(F)C(F)(F)C(F)(F)C(F)(F)C(F)(F)C(F)(F)C(F)(F)C(F)(F)F` (stereo not given), for which the call in test [1], in test [3], in test [4], in [7], in test [12] and in test [13] was inactive. Besides, the AC50 in test [2] is 6.61 µM (active); in test [5] it was 5.14 µM (active); in test [6], 9.75 µM (active); in test [8], 6.73 µM (active); in test [9], 17.6 µM (active); in test [10], 17.7 µM (active). Further, the AC50 in test [11] is 11.8 µM (active).

Regarding `C[Si](Cl)(Cl)CCC(F)(F)C(F)(F)C(F)(F)C(F)(F)C(F)(F)C(F)(F)F`, the outcome in test [1], in [2], in test [3], in [4], in test [5] and in test [6] was inactive. Also, the call in test [7], in [8], in test [9], in test [10], in [11] and in test [12] was inactive. In addition, the molecule was called inactive in [13].

For `NC(=O)C(F)(F)C(F)(F)C(F)(F)C(F)(F)C(F)(F)C(F)(F)C(F)(F)F`, the molecule was classed as inactive in test [1], in [2], in [3], in test [4], in [6] and in test [7]. Moreover, the molecule was classed as inactive in test [8], in [9], in test [10], in [11], in [12] and in test [13]. Also, the concentration at half-maximal activity (AC50) in test [5] was 43.4 µM (active).

Take `O=S(=O)(O)CCC(F)(F)C(F)(F)C(F)(F)C(F)(F)C(F)(F)C(F)(F)C(F)(F)C(F)(F)F`: the AC50 was 79.2 µM (active) in test [1] and 74.4 µM (active) in [5]. The call in test [2], in test [3], in test [4], in test [6], in test [7] and in test [8] was inactive. Moreover, the molecule was called inactive in test [9], in [10], in [11], in [12] and in [13].

`FC(F)(F)C(F)(F)C(F)(F)C(F)(F)C(F)(F)C(F)(F)CC[Si](Cl)(Cl)Cl`: the call in [1], in test [2], in [3], in test [4] and in [5] was inactive.

Consider `OCCCCC(F)(F)C(F)(F)C(F)(F)C(F)(F)F`, for which the molecule was classed as inactive in test [1], in test [2], in test [3], in [4], in [5] and in [7]. In addition, the molecule was classed as inactive in test [12] and in test [13]. For the same molecule, the AC50 was 29.2 µM (active) in test [6]; 30.6 µM (active) in [8]; 34.1 µM (active) in test [9]; 88.8 µM (active) in test [10]; 21 µM (active) in [11].

On to `OCCCC(F)(F)C(F)(F)C(F)(F)C(F)(F)C(F)(F)C(F)(F)C(F)(F)C(F)(F)F`, for which the call in test [1], in [2], in test [3], in test [4], in test [5] and in [6] was inactive. Further, the molecule was classed as inactive in [7], in [8], in test [9], in test [10], in test [11] and in test [12]. Also, in [13], the call was inactive.

On to `CNS(=O)(=O)C(F)(F)C(F)(F)C(F)(F)C(F)(F)C(F)(F)C(F)(F)C(F)(F)C(F)(F)F`, for which the result in [1], in [2], in test [3], in test [4], in test [7] and in test [9] was inactive. In addition, the molecule was classed as inactive in test [10], in [12] and in test [13]. In addition, the AC50 is 55.5 µM (active) in test [5], 20.7 µM (active) in [6], 0.606 µM (active) in test [8] and 0.737 µM (active) in test [11].

Take `NC(O)(C(F)(F)F)C(F)(F)F`: the molecule was classed as inactive in test [1], in test [2], in test [3], in test [4], in test [5] and in test [6]. Besides, the result in test [7], in [8], in test [9], in test [10], in test [12] and in test [13] was inactive. Moreover, the AC50 in [11] is 85 µM (active).

For the molecule `NC(=O)C(F)(F)C(F)(F)C(F)(F)F`, the result in test [1], in test [2], in test [3], in [4], in test [5] and in test [6] was inactive. Besides, the molecule was classed as inactive in test [7], in test [8], in test [9], in test [10], in test [11] and in [12]. In addition, the outcome in test [13] was inactive.

Consider `O=C(O)C(F)(F)C(F)(F)C(F)(F)OC(F)(F)F`, for which the call in test [1], in test [2], in test [3], in test [4], in test [5] and in test [6] was inactive. Besides, the call in test [7], in test [8], in test [9], in test [10], in test [11] and in test [12] was inactive. Besides, the molecule was classed as inactive in [13].

These data come from PubChem BioAssay (EPA / NIEHS).
